# From PMC4336329 (PLoS ONE, 2015)
# About 14,000 (4.5%) of roughly 310,000 compounds showed an effect of 50% or more. The effect is printed as a negative number. What follows is part of a selection rich in strong results, with near analogues and random picks from the rest.
# Biological target: human ether-à-go-go-related gene (hERG) potassium channel (human, UniProt Q12809)
# Test: primary screen, population patch clamp on CHO cells stably expressing hERG; higher = less effect of the substance
# 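Note: peak tail current of the secondary pulse compared with the same well before compound.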
# Chain of human ether-à-go-go-related gene (hERG) potassium channel (Q12809 whole entry, looked up): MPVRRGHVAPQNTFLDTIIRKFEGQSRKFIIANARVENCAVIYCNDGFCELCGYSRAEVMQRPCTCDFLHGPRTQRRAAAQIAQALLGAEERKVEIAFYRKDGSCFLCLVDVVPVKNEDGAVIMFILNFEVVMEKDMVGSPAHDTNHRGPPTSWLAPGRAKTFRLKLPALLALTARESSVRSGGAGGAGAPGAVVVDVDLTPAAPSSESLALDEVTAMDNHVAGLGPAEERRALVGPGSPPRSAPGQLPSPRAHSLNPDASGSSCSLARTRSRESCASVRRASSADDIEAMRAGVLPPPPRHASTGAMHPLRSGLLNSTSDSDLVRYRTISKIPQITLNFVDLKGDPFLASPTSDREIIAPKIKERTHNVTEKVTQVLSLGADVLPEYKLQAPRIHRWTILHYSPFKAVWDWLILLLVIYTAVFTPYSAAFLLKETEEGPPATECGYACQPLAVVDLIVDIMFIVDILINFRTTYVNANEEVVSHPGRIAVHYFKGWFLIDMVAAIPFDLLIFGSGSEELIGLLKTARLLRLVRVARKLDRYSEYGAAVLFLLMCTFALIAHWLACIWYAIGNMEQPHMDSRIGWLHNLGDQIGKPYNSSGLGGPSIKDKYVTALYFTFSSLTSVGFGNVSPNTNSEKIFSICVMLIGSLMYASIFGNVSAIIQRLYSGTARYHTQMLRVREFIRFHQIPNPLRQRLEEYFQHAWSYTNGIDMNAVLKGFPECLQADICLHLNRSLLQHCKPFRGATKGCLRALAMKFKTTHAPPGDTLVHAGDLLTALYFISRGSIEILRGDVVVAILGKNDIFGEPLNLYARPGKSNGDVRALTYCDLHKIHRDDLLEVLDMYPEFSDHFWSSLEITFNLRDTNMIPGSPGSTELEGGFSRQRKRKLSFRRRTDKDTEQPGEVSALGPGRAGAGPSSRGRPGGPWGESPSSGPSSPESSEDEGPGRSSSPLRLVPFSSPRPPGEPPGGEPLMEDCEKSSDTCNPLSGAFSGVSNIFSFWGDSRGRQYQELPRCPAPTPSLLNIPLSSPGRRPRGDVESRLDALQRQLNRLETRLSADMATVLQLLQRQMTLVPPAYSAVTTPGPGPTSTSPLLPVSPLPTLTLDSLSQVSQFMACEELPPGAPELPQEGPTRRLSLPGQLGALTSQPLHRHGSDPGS
row,Compound,"hERG current change (%, negative = inhibition) at 10uM"
1,Cc1nn(Cc2ccccc2)c(C)c1C(=O)OCC(=O)c1cc(C)n(CC(F)(F)F)c1C,-2.57%
2,COc1ccc(N2CCN(Cc3nc(N)nc(Nc4ccccc4OC)n3)CC2)cc1,-62%
3,COC(=O)[C@@]12CCCN1[C@H](c1ccc(-c3ccccc3)cc1)[C@@H]1C(=O)N(C)C(=O)[C@@H]12.O=C(O)C(F)(F)F,-6.67%
4,Cc1ccccc1-c1nc(CS(=O)(=O)CC(=O)NCCN2CCCC2)c(C)o1,-10.4%
5,COc1cc(NC(=O)COc2cccc(C)c2C)ccc1NC(=O)c1ccco1,13%
6,O=C(COc1ccc([N+](=O)[O-])cc1)Nc1ccc(CN2CCOCC2)cc1,-52.3%
7,CCOC(=O)C(CC)Sc1nc2c(c(=O)[nH]c(=O)n2C)n1CCc1ccccc1 (centres unmarked),-67.8%
8,CC(C)C(=O)Nc1sc2c(c1C#N)CCCCC2,9.53%
9,CN(CC(=O)NNC(=O)CNC(=O)c1ccccc1Cl)S(=O)(=O)c1ccc(Cl)cc1,9.57%
10,COc1ccc(C(=O)N2CCN(c3nc4cc(C)ccc4cc3C#N)CC2)c(OC)c1,-22.8%
11,O=C(Nc1cccc(Cl)c1N1CCCC1)c1ccc([N+](=O)[O-])o1,9.6%
12,COC(=O)C1=C(c2ccc(C(C)=O)cc2)C[C@@H]2CC[C@H]1N2C(=O)N1CCC(O)(c2ccc(Cl)cc2)CC1,-73.6%
13,CN(C)S(=O)(=O)c1cccc(C(=O)OCC(=O)Nc2sccc2C#N)c1,-2.79%
14,CC(C)=CCN1CCN(Cc2cc(CC(C)C)n[nH]2)CC1CCO (centres unmarked),-9.57%
15,CCN(CC(=O)Nc1cc(Cl)ccc1C)C(=O)CCOc1ccc(C)cc1,-8.25%
16,Cc1nc2c3cc(F)ccc3n(Cc3ccccc3)c2s1,4.24%
17,O=C(CSc1ccc(-c2ccco2)nn1)Nc1ccccc1F,-43.4%
18,Cc1cccc(C)c1NC(=S)N1CCCN(C)CC1,15.2%
19,N/C(=N\OC(=O)c1ccccc1Cl)c1ccccc1,-16.2%
20,Cc1c(NC(N)=O)c(=O)n(-c2ccccc2)n1C,3.79%
21,Cn1c(SCc2nc(-c3ccc(Br)cc3)no2)nnc1-c1ccco1,-49.6%
22,CCOC(=O)c1nnn(-c2nonc2-c2ccccc2)c1C,-25.2%
23,O=C(c1ccc([N+](=O)[O-])o1)N1CCN(Cc2ccccc2)CC1,2.99%
24,CN1CCC(Oc2ccccc2Sc2ccccc2)CC1.O=C(O)C(=O)O,-64.5%

row,Compound,"hERG current change (%, negative = inhibition) at 10uM"
1,Cc1[nH][nH]c(=O)c1N=Nc1ccc(Cl)cc1,2.19%
2,Cc1nc(C(=O)Nc2ccccc2Cl)cc2c1[nH]c1ccccc12,0.837%
3,COC(=O)c1ccc([C@H](NC(=O)c2ccco2)[C@]2(C)C[C@H]2C2CCCCC2)cc1,9.14%
4,CN(C)c1ccc(/C=C(/NC(=O)c2ccccc2)C(=O)NCCCn2ccnc2)cc1,0.277%
5,O=C(c1ccc(S(=O)(=O)N2CCOCC2)cc1)N(Cc1ccco1)Cc1cccs1,-44.5%
6,O=C1c2ccccc2C(=O)C1c1ccc(Cl)cc1,8.89%
7,Cc1ccccc1Nc1nc(N)nc(CSc2ccc(F)cc2)n1,-50.4%
8,O=C(Nc1ccc(S(=O)(=O)Nc2ccccn2)cc1)c1ccc(Cl)cc1Cl,2.92%
9,Cn1cc(CCNCc2cn[nH]c2-c2ccc(-c3ccccc3)cc2)cn1,-64.8%
10,CC1(C)C[C@@H]2C[C@@](C)(CN2C(=O)c2ccccc2)C1,11.3%
11,Cc1cccc(C)c1NC(=O)CN(C)CC(=O)Nc1ccccc1Oc1ccccc1,11.3%
12,O=C(C[n+]1cc(-c2ccc(F)cc2)n2c1CCC2)Nc1nc(-c2ccc(F)cc2)cs1.[Cl-],-76.7%
13,CC(=O)c1ccc(N2CCN(C(=O)c3nn(C)c4c3CS(=O)(=O)c3ccccc3-4)CC2)cc1,-64.5%
14,COc1cc(NC(=O)c2ccc3snnc3c2)cc(OC)c1,13.5%
15,CC1CCN(CC(O)COc2ccc(OCC(O)CN3CCC(C)CC3)cc2)CC1 (centres unmarked),3.84%
16,Cc1ccc(C(=O)N2CCN(c3ncnc4c(-c5ccccc5)nsc34)CC2)cc1,18.1%
17,O=c1c2ccccc2n2c(-c3cccc(Cl)c3)nnc2n1Cc1ccccc1,-11.8%
18,CC1(c2nnc(Cc3ccccc3)o2)CC(c2ccc(Cl)cc2)=NO1 (centres unmarked),-23.3%
19,CCOC(=O)NCN1C(=O)C2C3C=CC(C3)C2C1=O (centres unmarked),-11.9%
20,O=C(C[n+]1cc(-c2ccccc2)n2c1CCCCC2)c1ccc(Cl)cc1.[Br-],-23.4%
21,CC(=O)c1cc(CN2CCC(N3CCC(C(=O)N4CCCC4)CC3)CC2)cs1,-2.23%
22,O=C(NCCCn1ccnc1)c1ccc(Br)c(S(=O)(=O)N2CCOCC2)c1,-7.41%
23,O=C(OCc1ccccc1F)c1cc([N+](=O)[O-])ccc1N1CCOCC1,-47.9%
